The results in this text go back to PubChem BioAssay (EPA / NIEHS).

Assay [1] in a line: CCTE_Shafer_MEA_acute_per_network_burst_electrodes_number_mean: CCTE's Neural Acute Assay for Mean Number of Electrodes in a Network Burst, Shafer Lab (AID 2284021; active means hit-call score of the fitted dose curve at least 0.9, where 1 is the maximum; inactive means score below 0.9;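 further: curves fitted for decreases only so hits reduce electrodes per burst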). In short, it runs like this: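 Readout: % change in mean electrodes active per network burst, post- vs pre-treatment, each well. Spikes detected at 8x rms noise after 300-5000 Hz band-pass; rat cortical cultures, DIV 13/15, compounds 0.03-40 uM, DMSO baseline.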

Assay [2] is described as follows: CCTE_Shafer_MEA_acute_network_burst_percentage: CCTE's Neural Acute Assay for Percentage of Network Bursts, Shafer Lab (AID 2284022; active means hit-call score of the fitted dose curve at least 0.9, where 1 is the maximum; inactive means score below 0.9;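 further: rat primary cortical neuron networks on multiwell MEA recorded 40 min; curves fitted for loss so actives lower network burst percentage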). A digest of the protocol: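 Rat cortical cultures, DIV 13/15; 20 min equilibration, 40 min baseline, compound 0.03-40 uM, 40 min recording, 37 C. Spikes: 300-5000 Hz band-pass, threshold 8x rms noise. Readout: % change in network-burst spike fraction; loss direction vs DMSO.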

Assay [3] can be described thus: CCTE_Shafer_MEA_acute_cross_correlation_area: CCTE's Neural Acute Assay for Area of Cross Correlation, Shafer Lab (AID 2284024; active means hit-call score of the fitted dose curve at least 0.9, where 1 is the maximum; inactive means score below 0.9;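 further: rat primary cortical neuron networks on 48-well MEA at DIV 13 or 15 with 40 min exposure; area under pooled inter-electrode spike cross-correlation near zero lag as percent change from own baseline; curves fitted for loss of cross-correlation area so actives lower synchrony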). A digest of the protocol:
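Rat cortical cultures, DIV 13/15, MEA; spikes detected at 8x rms noise (300-5000 Hz band-pass). Compound 0.03-40 uM, ≥3 wells each. Readout: % change in pooled inter-electrode cross-correlation area vs own baseline; DMSO negative control.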

The nature of assay [4]: CCTE_Shafer_MEA_acute_synchrony_index: CCTE's Neural Acute Assay for Synchrony, Shafer Lab (AID 2284027; active means hit-call score of the fitted dose curve at least 0.9, where 1 is the maximum; inactive means score below 0.9;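 further: network synchrony index of spontaneous spiking in primary rat cortical neurons on MEAs; fitted for loss of signal so actives lower synchrony relative to DMSO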). A digest of the protocol:
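Plates equilibrated 20 min at 37 C, baseline recorded 40 min, compound (0.03-40 uM) added, then 40 min more recorded. Cells: primary rat cortical neurons, DIV 13 or 15. Per-well synchrony index change analysed in negative direction against DMSO.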

Assay [5] addresses Estrogen receptor (Homo sapiens) (UniProt P03372). The assay is described as follows: CCTE_Deisenroth_AIME_384WELL_LUC_Active: CCTE's 384-well Estrogen Receptor Transactivation Assay with AIME metabolic competence (ERTA luciferase; metabolism positive), Deisenroth Lab (AID 2284030). A digest of the protocol:
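Readout: bioluminescent luciferase induction in VM7Luc4E2 cells 24 hour after receiving medium from a 2 h rat hepatic S9 (induced, alginate microsphere) metabolism step. Concentrations 0.002 - 200 uM; activity scaled to 17beta-estradiol positive control.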

A short description of assay [6]: CCTE_Deisenroth_AIME_384WELL_CTox_Active: Cytotoxicity Assessment (CTOX) in CCTE's 384-well Estrogen Receptor Transactivation Assay with AIME metabolic competence (metabolism positive), Deisenroth Lab (AID 2284037).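 Further: chemicals first conditioned 2 h by alginate-bound induced rat liver S9 before cells; activity means signal loss indicating cell death.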 In short, it runs like this: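 Chemicals pre-incubated 2 hours with alginate-immobilised phenobarbital/beta-naphthoflavone-induced male Sprague Dawley rat liver S9, then conditioned medium applied 24 hour to VM7Luc4E2 cells. Viability by fluorogenic protease substrate; 10-point series 0.002 - 200 uM.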

Assay [7] deals with Estrogen receptor (Homo sapiens) (UniProt P03372). The assay is described as follows: CCTE_Deisenroth_AIME_384WELL_LUC_Inactive: CCTE's 384-well Estrogen Receptor Transactivation Assay without AIME metabolic competence (ERTA luciferase; metabolism negative), Deisenroth Lab (AID 2284038).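 Further: hits raise estrogen receptor luciferase signal so potencies reflect agonists.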 In short, it runs like this: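 VM7Luc4E2 ER transactivation, luciferase bioluminescence after 24 h, using medium pre-incubated 2 h with S9-free alginate microspheres. Concentrations 0.002–200 uM; gain of signal fitted relative to 17beta-estradiol.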

For assay [8] the target is unchanged. The assay is described as follows: CCTE_Deisenroth_AIME_384WELL_LUC_Shift: CCTE's 384-well Estrogen Receptor Transactivation Assay with AIME metabolic competence data shift (ERTA luciferase; difference in metabolism positive and negative), Deisenroth Lab (AID 2284041; active means hit-call score of the fitted dose curve at least 0.9, where 1 is the maximum; inactive means score below 0.9;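 further: shift is response with S9 minus without S9 so positive means metabolism raised ER signal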). A digest of the protocol: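 Chemicals (0.002–200 uM, 10 points) pre-incubated 2 h with alginate-encapsulated induced male Sprague Dawley rat liver S9 or S9-free, then medium applied 24 h to VM7Luc4E2 cells; luciferase. Endpoint is per-concentration difference, S9-positive minus negative.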

Assay [9] is described as follows: CCTE_Deisenroth_AIME_384WELL_CTox_Inactive: Cytotoxicity Assessment (CTOX) in CCTE's 384-well Estrogen Receptor Transactivation Assay without AIME metabolic competence (metabolism negative), Deisenroth Lab (AID 2284039).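 Further: cell viability via live-cell protease substrate cleaved to fluorescent probe; loss of fluorescence signal means loss of viability.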 In short, it runs like this: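 Fluorescent protease-substrate viability readout after 24 h exposure of VM7Luc4E2 cells to conditioned medium. Chemicals (0.002–200 uM) first sat 2 h over alginate-water beads, no S9. Data fitted bidirectionally, loss of signal meaning viability loss.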

Assay [10] addresses Estrogen receptor (Homo sapiens) (UniProt P03372). The assay is described as follows: CCTE_Deisenroth_AIME_96WELL_LUC_Inactive: CCTE's 96-well Estrogen Receptor Transactivation Assay without AIME metabolic competence (ERTA luciferase; metabolism negative), Deisenroth Lab (AID 2284025). In short, it runs like this:
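Metabolism-negative arm: chemicals (0.002–200 uM, 10 points) incubated 2 h with alginate-water microspheres, then medium moved onto VM7Luc4E2 cells for 24 h luciferase read-out. Positive direction vs 17beta-estradiol; n≥4 experiments.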

Assay [11] can be described thus: CCTE_Deisenroth_AIME_96WELL_CTox_Active: Cytotoxicity Assessment (CTOX) in CCTE's 96-well Estrogen Receptor Transactivation Assay with AIME metabolic competence (metabolism positive), Deisenroth Lab (AID 2284028). A digest of the protocol: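 Cytotoxicity in VM7Luc4E2 breast cells after 24 h exposure to medium from a 2 h metabolic pre-incubation with induced rat hepatic S9 in alginate microspheres; fluorescent live-cell protease readout, 10-point series 0.002–200 uM, n=4.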

Assay [12] is described as follows: CCTE_Deisenroth_AIME_96WELL_CTox_Inactive: Cytotoxicity Assessment (CTOX) in CCTE's 96-well Estrogen Receptor Transactivation Assay without AIME metabolic competence (metabolism negative), Deisenroth Lab (AID 2284029). A digest of the protocol:
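Metabolism-negative mode: alginate-water lids without rat S9, 2 h pre-incubation of 10-point series (0.002 - 200 uM). Conditioned medium on VM7Luc4E2 cells 24 h; loss of fluorescent live-cell protease signal marks cytotoxicity.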

Assay [13] in a line: CCTE_Shafer_MEA_dev_firing_rate_mean: CCTE's Neural Network Formation Assay for Mean Firing Rate, Shafer Lab (AID 2284031; active means hit-call score of the fitted dose curve at least 0.9, where 1 is the maximum; inactive means score below 0.9). A digest of the protocol:
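Steps: seed rat cortical cells (1.5 x 10^5/well) with laminin on PEI-coated MEA; dose day 0; record DIV 5/7/9/12, full media and compound exchange after DIV 5 and 9 recordings; compute well-mean firing rate AUC.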

Assay [14] is described as follows: CCTE_Shafer_MEA_dev_active_electrodes_number: CCTE's Neural Network Formation Assay for Number of Active Electrodes, Shafer Lab (AID 2284040). In short, it runs like this:
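Counts electrodes per well firing at least 5 spikes/min, recorded on days 5, 7, 9 and 12 in rat cortical cultures dosed continuously from plating (treatment refreshed DIV 5, 9). Value is the area under the curve over recordings, fitted downward relative to DMSO.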

Assay [15] is described as follows: CCTE_Shafer_MEA_dev_burst_rate: CCTE's Neural Network Formation Assay for Burst Rate, Shafer Lab (AID 2284042; active means hit-call score of the fitted dose curve at least 0.9, where 1 is the maximum; inactive means score below 0.9). A digest of the protocol: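 Exposure ran continuously over 12 days of network development in rat cortical cultures, with compound refreshed during full media changes on DIV 5 and 9. Single-electrode bursts per recording time, well-mean over active electrodes, trapezoidal AUC across days 5–12, fitted downward relative to DMSO.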

A short description of assay [16]: CCTE_Shafer_MEA_dev_bursting_electrodes_number: CCTE's Neural Network Formation Assay for Number of Bursting Electrodes, Shafer Lab (AID 2284043). In short, it runs like this:
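Rat cortical primary neurons, 48-well MEA, 16 electrodes/well; dosing DIV 0–12, re-dosed with full media change DIV 5, 9. Recordings DIV 5/7/9/12, AxIS adaptive spike detector; bursting electrode = ≥1 burst/2 min. AUC across days; loss of signal vs DMSO.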

Assay [17] is described as follows: CCTE_Shafer_MEA_dev_per_burst_interspike_interval: CCTE's Neural Network Formation Assay for Burst Interspike Interval, Shafer Lab (AID 2284044; active means hit-call score of the fitted dose curve at least 0.9, where 1 is the maximum; inactive means score below 0.9). A digest of the protocol: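 Readout is the average time between spikes inside single-electrode bursts, taken as a well mean across bursting electrodes. Cortical neurons from rat developed networks on MEA plates under continuous 12-day exposure; recordings on days 5, 7, 9 and 12 were integrated by trapezoidal AUC.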

Assay [18] is described as follows: CCTE_Shafer_MEA_dev_burst_duration_mean: CCTE's Neural Network Formation Assay for Mean Burst Duration, Shafer Lab (AID 2284045; active means hit-call score of the fitted dose curve at least 0.9, where 1 is the maximum; inactive means score below 0.9). A digest of the protocol: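 Rat cortical cultures, 1.5 x 10^5 cells/well with laminin drop; continuous dosing days 0–12, media plus treatment refreshed DIV 5, 9. AxIS adaptive spike detection; mean single-electrode burst duration, AUC over four recordings, negative direction vs DMSO.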

Assay [19] in a line: CCTE_Shafer_MEA_dev_interburst_interval_mean: CCTE's Neural Network Formation Assay for Mean Interburst Interval, Shafer Lab (AID 2284046; active means hit-call score of the fitted dose curve at least 0.9, where 1 is the maximum; inactive means score below 0.9;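 further: well-mean interburst interval of bursting electrodes as AUC over four recording days; curve fitted for decrease in interburst interval relative to DMSO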). A digest of the protocol:
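Primary rat cortical neurons on PEI-coated 48-well MEA plates (laminin added with cells at plating) (16 electrodes/well), exposed from plating day 0 with renewal at DIV 5 and 9. Mean inter-burst interval averaged over bursting electrodes, AUC across days 5, 7, 9, 12; DMSO baseline.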

In assay [20] the target is Estrogen receptor (Homo sapiens) (UniProt P03372). The assay is described as follows: CCTE_Deisenroth_AIME_96WELL_LUC_Active: CCTE's 96-well Estrogen Receptor Transactivation Assay with AIME metabolic competence (ERTA luciferase; metabolism positive), Deisenroth Lab (AID 2284023). In short, it runs like this:
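Metabolism-positive mode: induced rat hepatic S9 in alginate microspheres conditions test solutions (0.002 - 200 uM, 10 points) for 2 hours. VM7Luc4E2 ER luciferase reporter cells then exposed 24 h; positive-direction fit against 17beta-estradiol, n=4 typical.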

Records with an inconclusive call do not appear. Calls of active or inactive are those of the source. How the source made its calls, unless noted: active means hit-call score of the fitted dose curve at least 0.9, where 1 is the maximum; inconclusive means response in the unintended direction; inactive means score below 0.9.

Sequence of Estrogen receptor (Homo sapiens) (P03372 whole entry, looked up): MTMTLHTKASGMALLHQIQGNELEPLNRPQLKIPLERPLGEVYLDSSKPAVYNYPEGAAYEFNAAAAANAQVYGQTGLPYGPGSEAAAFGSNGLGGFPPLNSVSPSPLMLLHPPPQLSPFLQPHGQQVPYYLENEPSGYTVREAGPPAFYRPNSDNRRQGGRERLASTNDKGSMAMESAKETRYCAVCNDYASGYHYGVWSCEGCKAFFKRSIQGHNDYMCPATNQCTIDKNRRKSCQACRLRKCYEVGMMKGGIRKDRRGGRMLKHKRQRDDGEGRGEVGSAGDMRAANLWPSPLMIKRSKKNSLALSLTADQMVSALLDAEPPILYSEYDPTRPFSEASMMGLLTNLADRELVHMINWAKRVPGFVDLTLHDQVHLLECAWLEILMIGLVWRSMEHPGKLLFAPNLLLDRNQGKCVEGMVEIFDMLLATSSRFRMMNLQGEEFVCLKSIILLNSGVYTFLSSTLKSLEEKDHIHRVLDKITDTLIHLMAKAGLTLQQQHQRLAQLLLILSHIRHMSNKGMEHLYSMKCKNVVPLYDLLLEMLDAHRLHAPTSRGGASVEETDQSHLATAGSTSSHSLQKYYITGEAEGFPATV

With `OC1CCC(C2CCCCC2)CC1` (stereo not drawn), the outcome in assay [1], in assay [2], in [3] and in assay [4] was inactive.

Turning to `CCCCC(CC)COC(=O)CCCCC(=O)OCc1ccccc1` (stereo not drawn), the call in [5], in assay [6], in assay [7] and in assay [8] was inactive.

As for `Cc1ccc(S(=O)(=O)O)c(C)c1`, the result in assay [5], in assay [6], in assay [7], in assay [9] and in [8] was inactive.

What is called AC50 is the midpoint of the concentration-response curve, whichever way the signal moves. With `COc1cc(CCC(=O)CC(=O)CCc2ccc(O)c(OC)c2)ccc1O`, the molecule was classed as inactive in [10]. The AC50 in assay [11] was 150 µM (active); in assay [12], 164 µM (active).

Take `COc1ccc([N+](=O)[O-])cc1N`: the AC50 in assay [6] and in assay [9] was 100 µM (active) each time. Besides, the call in assay [7] and in assay [8] was inactive.

As for `ClC1=C(Cl)C(Cl)(Cl)C(Cl)=C1Cl`, the call in [5], in assay [6], in assay [7] and in assay [8] was inactive.

Consider `C=C(C)C(=O)OCCC(F)(F)C(F)(F)C(F)(F)C(F)(F)C(F)(F)C(F)(F)F`, for which the call in [13], in [14], in assay [15], in assay [16], in assay [17] and in assay [18] was inactive. In addition, the molecule was classed as inactive in assay [19].

For `CCCCCCCCC(=O)O`, the call in assay [5], in [6], in [7], in assay [9] and in [8] was inactive.

Take `CCCCOCCO`: the molecule was called inactive in assay [5], in [7], in [9] and in [8].

Regarding `OCCC(F)(F)C(F)(F)C(F)(F)C(F)(F)C(F)(F)C(F)(F)F`, the call in assay [5], in assay [13], in [6], in [7], in [9] and in assay [14] was inactive. The outcome in assay [8], in [15], in assay [16], in [17], in [18] and in assay [19] was inactive.

Regarding `CC(C)(C)c1ccc(O)c(C(C)(C)C)c1`, the AC50 in [20] is 26.4 µM (active); in assay [11] it was 155 µM (active); in assay [12] it was 163 µM (active); in [6], 171 µM (active); in [9] it was 179 µM (active); in [8], 77.6 µM (active).

With `c1ccc2c(c1)ccc1ccccc12`, the molecule was called inactive in assay [20], in assay [12], in assay [13], in [14], in assay [15] and in [16]. In addition, the call in [17], in assay [18] and in assay [19] was inactive. The AC50 in [10] was 133 µM (active).
